Experimental data taken from article PMC4242493, “Sequence specificity incompletely defines the genome-wide occupancy of Myc”.
In all, about 33,000 sequences were measured (“normalized occupancy”: median about 0.075, highest 2% from about 0.095 on). Shown is part of a subset that was picked to be rich in the highest values.

What follows are sequences tested against MaxL homodimer (Homo sapiens, UniProt P61244 1-160) (assay: universal protein-binding microarray (PBM); PBS-based mixture, 10 nM His-tagged protein dimer, 2% milk, 200 ng/uL BSA, 50 ng/uL salmon testes DNA, 0.02% TX-100; detection with Alexa 488 anti-His antibody;; high values mean tight binding). Details: protein: recombinant; tags: C-terminal His-tag (pET21a); chain copies: 2; dsDNA, one strand shown.
MaxL homodimer, sequence (P61244 whole entry): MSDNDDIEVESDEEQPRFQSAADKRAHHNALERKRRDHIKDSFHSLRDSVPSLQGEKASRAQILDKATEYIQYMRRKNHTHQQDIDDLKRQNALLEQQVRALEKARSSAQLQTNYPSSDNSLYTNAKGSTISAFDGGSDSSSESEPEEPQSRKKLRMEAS
Method in brief: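 Each 8-mer received a fluorescence intensity from GenePix 4400A scans of Agilent 4 x 44 K 'all 10-mer' universal arrays. Those arrays had been incubated with His-tagged protein dimer at 10 nM, and the bound protein was marked with a fluorophore-conjugated anti-His antibody at 10 ng/μL. Binding occupancy is the intensity scaled to that of the highest-ranked sequence word.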
ATGTGTTG was tested, and the binding signal was 0.0905 normalized occupancy. For TGAGAGAA, the binding signal was 0.0879 normalized occupancy. For AGTGCGCC, the binding signal was 0.0735 normalized occupancy. CTTTTCGA gave a binding signal of 0.0725 normalized occupancy. TAGAGCTA was tested, and the binding signal was 0.0719 normalized occupancy. For AAAACGTT, the binding signal was 0.0743 normalized occupancy. GGGTGGGA was tested, and the binding signal was 0.085 normalized occupancy. Work on GCATGACC yielded a binding signal of 0.0988 normalized occupancy. Sequence ATATGGGA has a binding signal of 0.0957 normalized occupancy. Sequence ACACGCTG has a binding signal of 0.108 normalized occupancy. With CACGCGAC the binding signal was 0.131 normalized occupancy. CCTCGTTA gave a binding signal of 0.0752 normalized occupancy. Work on AAAGTGGT yielded a binding signal of 0.0721 normalized occupancy. For ACTCGTGG, the binding signal was 0.0955 normalized occupancy. Sequence CACATGGC has a binding signal of 0.199 normalized occupancy. With GCGTGTCC the binding signal was 0.0957 normalized occupancy. Sequence ACGTGTCG has a binding signal of 0.106 normalized occupancy. Work on GATGCTAA yielded a binding signal of 0.0749 normalized occupancy. GGAATAAA showed a binding signal of 0.0741 normalized occupancy. For GCACACGC, the binding signal was 0.1 normalized occupancy. TACGTGAA was tested, and the binding signal was 0.0794 normalized occupancy. CCCGTGCC showed a binding signal of 0.0787 normalized occupancy. With GGACGTGA the binding signal was 0.0764 normalized occupancy. TCACATAA gave a binding signal of 0.0812 normalized occupancy. Work on AATTGCCA yielded a binding signal of 0.0744 normalized occupancy. In the case of ATAGCTTC, the binding signal is reported as 0.074 normalized occupancy. CAAACGTA showed a binding signal of 0.0729 normalized occupancy. AGGGAGCG was tested, and the binding signal was 0.0763 normalized occupancy. Sequence GACAGACC has a binding signal of 0.0741 normalized occupancy. Work on CACACATG yielded a binding signal of 0.136 normalized occupancy. In the case of ATCCACGG, the binding signal is reported as 0.0796 normalized occupancy. CCGAGTAG showed a binding signal of 0.0732 normalized occupancy. In the case of CACCCGTA, the binding signal is reported as 0.0782 normalized occupancy. Sequence CTATGGCA has a binding signal of 0.0779 normalized occupancy. For CAATGCGA, the binding signal was 0.0774 normalized occupancy. In the case of GGCTTCCA, the binding signal is reported as 0.0728 normalized occupancy. Sequence AGTCGTGA has a binding signal of 0.0749 normalized occupancy. With CCGCCACC the binding signal was 0.0762 normalized occupancy. With ACATGTCT the binding signal was 0.0899 normalized occupancy. In the case of ACCTCAAA, the binding signal is reported as 0.0749 normalized occupancy. With GTCAGCAC the binding signal was 0.0806 normalized occupancy. Work on CCTTGCGA yielded a binding signal of 0.0752 normalized occupancy. AATAGAGC gave a binding signal of 0.0803 normalized occupancy. For AGGTGATG, the binding signal was 0.0834 normalized occupancy. ACGTGGTC showed a binding signal of 0.106 normalized occupancy. TCACGCGA was tested, and the binding signal was 0.11 normalized occupancy. Work on CCATGCCG yielded a binding signal of 0.1 normalized occupancy. Sequence AACGTGCA has a binding signal of 0.109 normalized occupancy. Sequence AACATGGA has a binding signal of 0.0836 normalized occupancy. For CACACGCC, the binding signal was 0.0955 normalized occupancy. For ACATATGG, the binding signal was 0.0977 normalized occupancy. Work on CCAATTGG yielded a binding signal of 0.0757 normalized occupancy. ACCCATGC gave a binding signal of 0.108 normalized occupancy. Work on CAGAACTA yielded a binding signal of 0.0728 normalized occupancy. AAAGGTGT was tested, and the binding signal was 0.0816 normalized occupancy. Sequence CATGCACC has a binding signal of 0.0986 normalized occupancy. ATCGCGTA showed a binding signal of 0.0764 normalized occupancy. Sequence AGTCACAT has a binding signal of 0.101 normalized occupancy. CACGTTAC showed a binding signal of 0.115 normalized occupancy. Sequence ATATGCGC has a binding signal of 0.085 normalized occupancy. For CATGTGCG, the binding signal was 0.181 normalized occupancy. With ACGCGTTC the binding signal was 0.0785 normalized occupancy. CCCTGCGG showed a binding signal of 0.0745 normalized occupancy. Sequence CATCCCCG has a binding signal of 0.0773 normalized occupancy. For AAGGGGAC, the binding signal was 0.0746 normalized occupancy. GCGTGGCA was tested, and the binding signal was 0.121 normalized occupancy. CCTGCAGG gave a binding signal of 0.074 normalized occupancy. Work on CTGTGCAC yielded a binding signal of 0.0869 normalized occupancy. For GCGACAGA, the binding signal was 0.0794 normalized occupancy. For ATACGCAC, the binding signal was 0.0799 normalized occupancy. With CACGCAGC the binding signal was 0.085 normalized occupancy. For GTTAGACA, the binding signal was 0.0808 normalized occupancy. Work on GCGTGTCA yielded a binding signal of 0.0867 normalized occupancy. AAACCTTA was tested, and the binding signal was 0.0742 normalized occupancy. Sequence ATTTTAAC has a binding signal of 0.0737 normalized occupancy. In the case of ACCGATAC, the binding signal is reported as 0.075 normalized occupancy. For GCACACGA, the binding signal was 0.0896 normalized occupancy. With ATTCCACG the binding signal was 0.0964 normalized occupancy. For AGAGGCGA, the binding signal was 0.0756 normalized occupancy. In the case of AATCTTCA, the binding signal is reported as 0.072 normalized occupancy. Work on AATGTACA yielded a binding signal of 0.0818 normalized occupancy. AATAACGT showed a binding signal of 0.0823 normalized occupancy. ACAGCATA was tested, and the binding signal was 0.0896 normalized occupancy. In the case of AGGCATCC, the binding signal is reported as 0.0757 normalized occupancy. ACATGCTA gave a binding signal of 0.106 normalized occupancy. With ACATGGCT the binding signal was 0.0932 normalized occupancy. With TCGTGACA the binding signal was 0.0851 normalized occupancy. Work on AATGCGAG yielded a binding signal of 0.0746 normalized occupancy. With ATGTGGAG the binding signal was 0.0861 normalized occupancy. Sequence CGAAATAC has a binding signal of 0.0768 normalized occupancy. ATTTATGC was tested, and the binding signal was 0.0838 normalized occupancy. CGGACCCC was tested, and the binding signal was 0.0732 normalized occupancy. CTCAAGTC gave a binding signal of 0.0771 normalized occupancy. Sequence ATACCACA has a binding signal of 0.089 normalized occupancy. Work on ATCGTGAC yielded a binding signal of 0.0839 normalized occupancy. With AACCCCTC the binding signal was 0.0767 normalized occupancy. Sequence GATGTGTA has a binding signal of 0.0848 normalized occupancy. For ACACGATA, the binding signal was 0.0824 normalized occupancy. Work on AATGCTCG yielded a binding signal of 0.0783 normalized occupancy. AATGCGGC gave a binding signal of 0.0814 normalized occupancy. In the case of ACATGCAG, the binding signal is reported as 0.097 normalized occupancy. Work on ATCGTGTA yielded a binding signal of 0.0829 normalized occupancy. Sequence CGCGTAAC has a binding signal of 0.0752 normalized occupancy. ACCGCGTA showed a binding signal of 0.0727 normalized occupancy. AGTCTCGA gave a binding signal of 0.0741 normalized occupancy. In the case of ACCATAAG, the binding signal is reported as 0.0853 normalized occupancy. ATGGCATC was tested, and the binding signal was 0.0919 normalized occupancy. With CCTTTGTA the binding signal was 0.0734 normalized occupancy. GAAATAGC was tested, and the binding signal was 0.0789 normalized occupancy. With GTGTGTTA the binding signal was 0.0835 normalized occupancy. With GAGGAAGA the binding signal was 0.075 normalized occupancy. AAACCACA was tested, and the binding signal was 0.0814 normalized occupancy. ACTCGTGA gave a binding signal of 0.0957 normalized occupancy. AAGCGCGG showed a binding signal of 0.0752 normalized occupancy. CAGGTCAG gave a binding signal of 0.0752 normalized occupancy. For AAGCACGC, the binding signal was 0.0949 normalized occupancy. In the case of ACGTGCAT, the binding signal is reported as 0.104 normalized occupancy. Sequence TAGAACAA has a binding signal of 0.0771 normalized occupancy. CCTGTGAG was tested, and the binding signal was 0.0762 normalized occupancy. For CCTTAGCC, the binding signal was 0.0725 normalized occupancy. In the case of ATTTTCTA, the binding signal is reported as 0.0856 normalized occupancy. For ACGAAAAG, the binding signal was 0.0718 normalized occupancy. CAAATGCG showed a binding signal of 0.0791 normalized occupancy. CTCTATTA gave a binding signal of 0.0807 normalized occupancy. For CGTACGCC, the binding signal was 0.0757 normalized occupancy. CTATGTAC was tested, and the binding signal was 0.0847 normalized occupancy. CGCGCGCG was tested, and the binding signal was 0.0873 normalized occupancy. ACACATAC showed a binding signal of 0.0823 normalized occupancy. With CAGGTGAC the binding signal was 0.0878 normalized occupancy. Sequence ACATGTAA has a binding signal of 0.0953 normalized occupancy. For CATATGGC, the binding signal was 0.0994 normalized occupancy. Sequence TGCGCCCA has a binding signal of 0.0758 normalized occupancy. Work on CCCACGCA yielded a binding signal of 0.0903 normalized occupancy. CACGAGTC was tested, and the binding signal was 0.0906 normalized occupancy. Work on ACACATGA yielded a binding signal of 0.107 normalized occupancy. In the case of AAGGCATA, the binding signal is reported as 0.0742 normalized occupancy. With CCCCAAAA the binding signal was 0.0734 normalized occupancy. Sequence TACGTTGA has a binding signal of 0.082 normalized occupancy. Sequence CGATGATA has a binding signal of 0.0772 normalized occupancy. Sequence CTCGTGAA has a binding signal of 0.0894 normalized occupancy. CCTAAGGA showed a binding signal of 0.0757 normalized occupancy. CAACATGA showed a binding signal of 0.0936 normalized occupancy. CAGCCGCA was tested, and the binding signal was 0.0718 normalized occupancy. With AAAGCATG the binding signal was 0.104 normalized occupancy. In the case of ACCTGGCT, the binding signal is reported as 0.0765 normalized occupancy. For CCGCGTAC, the binding signal was 0.0726 normalized occupancy. Sequence AATGCTAC has a binding signal of 0.0772 normalized occupancy. With CCACGTGA the binding signal was 0.482 normalized occupancy. Sequence ACAACGTA has a binding signal of 0.077 normalized occupancy. Sequence AATGTGCC has a binding signal of 0.0816 normalized occupancy. ATGGCACA showed a binding signal of 0.0786 normalized occupancy. GAGTGAGA was tested, and the binding signal was 0.0795 normalized occupancy. Work on ACATGAAT yielded a binding signal of 0.0965 normalized occupancy. For CATGTACA, the binding signal was 0.0958 normalized occupancy. GCACATAC was tested, and the binding signal was 0.0803 normalized occupancy. GGAGCCAA gave a binding signal of 0.0767 normalized occupancy. AGGTGGTA showed a binding signal of 0.0821 normalized occupancy. In the case of TGCATGCA, the binding signal is reported as 0.1 normalized occupancy. For CGCATGAC, the binding signal was 0.105 normalized occupancy. With CACGCGCC the binding signal was 0.116 normalized occupancy. Sequence ACGTGGAT has a binding signal of 0.104 normalized occupancy. CTACTAGA gave a binding signal of 0.0787 normalized occupancy. AGCATCCT was tested, and the binding signal was 0.0767 normalized occupancy. AATCGTGG was tested, and the binding signal was 0.0832 normalized occupancy. AGGCACAT showed a binding signal of 0.098 normalized occupancy. ACCTTATG gave a binding signal of 0.0812 normalized occupancy. CCAATTCG gave a binding signal of 0.0738 normalized occupancy. Work on ACCAAGGC yielded a binding signal of 0.0726 normalized occupancy. Sequence CAGTAATA has a binding signal of 0.0775 normalized occupancy. CAACGCTA gave a binding signal of 0.0734 normalized occupancy. Work on AGAGTGCA yielded a binding signal of 0.0743 normalized occupancy. ACGATTTC gave a binding signal of 0.0741 normalized occupancy. CACGAGTA showed a binding signal of 0.103 normalized occupancy. Work on CACATATG yielded a binding signal of 0.095 normalized occupancy. ATTAAAGA gave a binding signal of 0.0773 normalized occupancy. GTTTGTGA showed a binding signal of 0.0718 normalized occupancy.
